IL1B secr inh: inflammasome signaling inhibition, IL-1 beta readout; THP-1 LPS/ATP IL-1B secretion, AlphaLISA, 16 h; active compounds read low; activity change, % at 57.5 µM; 360,000 tested, 4.7% active; AID 743279; in the data active = activity change below about -50%; inconclusive = mostly about -30% to -49%
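Secreted IL-1B measured by AlphaLISA bead assay after 16 h compound exposure of THP-1 cells; compounds (final up to 57.5 uM) added 1 h before LPS (250 ng/mL) and ATP (1.25 mM) stimulation; lower signal means less secretion.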
TDP1 cell noCPT: qHTS for Inhibitors of human tyrosyl-DNA phosphodiesterase 1 (TDP1): qHTS in cells in absence of CPT; DT40 Tdp1-/- hTDP1 cells, no CPT, ATP luminescence, 48 h; Potency, µM (highest dose often 46.2 µM), most hits filed as inhibitors; 420,000 tested, 15% active; AID 686978, 2013; note: nearly all actives have a fitted effect of over 55% in size
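No-CPT arm: Tdp1-/-;hTDP1 DT40 cells (400/well) plus compounds, incubated ≥48 hr at 37 °C. Readout CellTiter-Glo luminescence.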
BCR signal inh: chronic active BCR signaling inhibition. Potency, µM (doses to about 46.1 µM), most hits filed as inhibitors. ABC-DLBCL IkBa-CBG/CBR reporter, luminescence ratio, 4 h. 340,000 tested, 0.05% active; active = well fitted inhibition curve with a large enough effect in the signal ratio, with a control signal flat, not every such curve was filed as active; inconclusive = small, poorly fitted or top-dose-only effect, or effect the other way, or a change in a side signal; the % refers to the signal ratio
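Concentration-response series (up to 46 uM) were applied to TMD8 dual-reporter cells for 4 h at 37C with doxycycline. Green/red ratio, after filter-overlap correction, defined %Activity; red signal alone was normalised to basal cells and zero luminescence.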
MCF10A rerep: inducers of DNA re-replication in MCF 10A breast cells; MCF 10A DNA re-replication, Hoechst nuclear intensity, 48 h; Potency, µM (top dose mostly 46.1 µM), usual class: activators; 350,000 tested, 2.9% active; AID 624296; note: nearly all actives have a fitted effect of over 50% in size
SW480 rerep: induces DNA re-replication in SW480 colon adenocarcinoma cells | SW480 DNA re-replication, Hoechst DNA content imaging, 48 h | Potency, µM (titrated, usually from 46.1 µM), most hits filed as activators | 340,000 tested, 1.8% active | AID 624297; note: nearly all actives have a fitted effect of over 55% in size
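Image-based DNA-content assay: after two days of treatment, nuclei were labelled with the DNA dye Hoechst and imaged, and hits were compounds raising the count of nuclei showing high fluorescence intensity.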
DT40 TDP1 CPT: growth inhibition of DT40 Tdp1-/-;hTDP1 cells with camptothecin (screen for TDP1 inhibitors) | chicken DT40 Tdp1-/-;hTDP1 cells + 20 nM CPT, ATP luminescence, 48 h | Potency, µM (top dose mostly 46.2 µM), most hits filed as inhibitors | 420,000 tested, 12% active; note: nearly all actives have a fitted effect of over 55% in size
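Chicken DT40 Tdp1-/- cells stably complemented with human TDP1 were seeded at 400 cells/well in medium containing 20 nM camptothecin, exposed to pin-transferred compounds, and grown at 37 °C for at least 48 hr. Viability was read as ATP luminescence.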
Hits are given with their value; . = inactive; ? = inconclusive; / = no result shown; ! = a repeat was not active; [ ] = dose if it differs, or a comment. Shown are actives, neighbours in structure and some others; about 19% of the full set was active somewhere. Unless noted, calls come from the whole dose curve; as a rule, active = well fitted curve in the direction sought with a large enough effect; inconclusive = small, poorly fitted or top-dose-only effect, or another doubt; inactive = no such curve, though single readings can be large; an effect the other way counts as inactive or inconclusive.

SMILES	IL1B secr inh	TDP1 cell noCPT	BCR signal inh	MCF10A rerep	SW480 rerep	DT40 TDP1 CPT
COc1cccc(/C=C(\C#N)c2nc3ccc(C)cc3[nH]2)c1OCC(=O)O	.	.	.	.	.	.
Cc1ccc2nc(SCC(=O)OCc3ccccc3)nc(=O)n2c1	-56	.	.	.	.	.
CC(C)(C)OC(=O)C[C@H]1C/C=C\C[C@H](CC(=O)N(CCO)Cc2ccccc2)C(=O)N[C@@H](Cc2ccccc2)COC1=O	.	?	.	.	.	16.4µM
O=C(CCNC(=O)N1CC(=O)Nc2ccccc21)NCc1ccccc1	.	.	/	/	/	.
CC(C)c1ccc(NC(=O)C2CCCN(S(=O)(=O)c3ccc4[nH]c(=O)oc4c3)C2)cc1 (configuration not stated)	/	?	/	/	/	.
COc1ccccc1C(=O)Nc1ccc2c(c1)nc(CN1CCCCC1)n2C	.	23µM!	?	.	.	?
CCC(CC)C(=O)Nc1cc(-c2cccc(C)c2)nn1-c1ccccc1	/	16µM	/	/	/	23µM
Cc1ccc(-c2nc(NC(=O)c3nn(C)cc3[N+](=O)[O-])sc2C)cc1	-111	.	?	?	.	?
CCc1sc(Nc2ccc(C)cc2Br)nc1-c1cc2cccc(OC)c2oc1=O	/	?	.	/	/	?
Cc1ccc(C(=O)NC(=S)Nc2cccc(NC(=O)c3ccccc3)c2)cc1[N+](=O)[O-]	.	16µM	.	.	.	?
CCOc1ccccc1NC(=O)NC(=O)N(C)S(=O)(=O)c1ccc(C)cc1	.	.	.	.	.	.
COCCn1c(SCc2nc3ccccc3c(=O)[nH]2)nc2ccccc2c1=O	.	?	?	.	.	?
CC(C)C(NC(=O)c1ccccc1)C(=O)NCCc1ccccc1 (configuration not stated)	.	.	.	.	.	.
Cc1ccc2c(CN3CCN(S(=O)(=O)c4ccccc4C(F)(F)F)CC3)cc(=O)oc2c1C	.	23µM	?	.	.	?
Cc1ccc(NC(=O)c2ccncc2)cc1S(=O)(=O)N(C)C	.	.	.	.	.	.
Cc1ccc2nc(SCc3nc4cc(Cl)ccc4c(=O)[nH]3)[nH]c2c1	.	?	.	?	.	.
Cc1ccc2c(c1)C(=O)N1[C@H]3c4ccccc4OC[C@@H]3[C@H](c3ccccc3)[C@]1(C)C(=O)N2	-62	?	?	?	?	?
CCOC(=O)N1CCN(S(=O)(=O)c2ccc(C)cc2)CC1	.	.	.	.	.	.
CCN1C[C@@H]2[C@@H]3C(=O)N(Cc4ccccc4)C(=O)[C@@H]3[C@](CC)(C(=O)OC)N2C1=NC	.	.	.	.	.[9.22 µM]	.
CCCCCCN1C[C@@H](n2cc(C3CC3)nn2)[C@H](O)C[C@@H]1c1ccccc1	.	?	/	/	/	.
Cc1ccc(NC(=O)Cn2c(O)c(N=NC(=O)c3cc4ccccc4cc3O)c3ccccc32)cc1	-95	7.3µM	.	?	?	7.3µM
CCc1ccc(-n2c(=O)c3sc4ccccc4c3n(Cc3cccc(F)c3)c2=O)cc1	/	?	/	/	/	.
O=C(Cc1ccc(Cl)cc1)Nc1ccccc1C(=O)N1CCCCC1	.	.	.	?	.	.
CC1CC1C(=O)OCC(=O)Nc1ccc(S(=O)(=O)N2CCOCC2)cc1 (configuration not stated)	.	.	.	.	.	.
O=C(NCCc1ccc(Cl)cc1)C1CCN(Cc2cc3ccccc3n2Cc2ccccc2)CC1	/	18µM	?	/	/	23µM
SMILES	IL1B secr inh	TDP1 cell noCPT	BCR signal inh	MCF10A rerep	SW480 rerep	DT40 TDP1 CPT
CCOC(=O)Cc1csc(NC(=O)CCCCCN2C(=O)c3ccccc3C2=O)n1	-56	.	?	?	?	.
Cc1ccc(C(=O)Nc2cc3c(cc2N2CCCCC2)n(C)c(=O)n3C)cc1	.	.	.	?	.	.
CNS(=O)(=O)c1cccc2nsnc12	.	0.0073µM	.	.	.	.
O=C(NCc1ccccc1)C1c2ccccc2OCC(=O)N1CC(F)(F)F (configuration not stated)	.	.	/	/	/	.
NS(=O)(=O)c1ccc(NC(=O)COC(=O)Cc2c[nH]c3ccccc23)cc1	.	.	.	.	.	.
CC1(c2ccccc2Cl)NC(=O)N(CC(=O)NCc2ccco2)C1=O (configuration not stated)	.	.	.	.	.	.
CCN(C)c1ccc(/C=N\n2nnnc2N)cc1	.	5.8µM	?	?	?	7.31µM
CCOC(=O)c1[nH]c(C)c(C(=O)N2CCN(c3ccccc3)CC2)c1C	.	?	.	.	.	.
N#CC1(NC(=O)COC(=O)C2CCN(S(=O)(=O)c3ccc4c(c3)OCCO4)CC2)CCCCC1	.	.	/	.	.	.
COc1cc(CN(C(=O)COc2ccc(C)cc2)c2ccccn2)cc(OC)c1OC	/	9.2µM	/	/	/	8.2µM
CCC(c1nnnn1-c1ccc2c(c1)OCCO2)N1CCN(c2ccc(C(F)(F)F)cc2[N+](=O)[O-])CC1 (configuration not stated)	.	23µM	/	/	/	15µM
O=C(Nc1ccccc1)N1CC2(CCN(C(=O)c3cc(C(F)(F)F)cc(C(F)(F)F)c3)CC2)C1	/	.	/	/	/	.
O=S(=O)(Nc1ncn[nH]1)c1ccc(Cl)cc1	.	.	.	.	.	.
COCCn1c(N2CCN(c3ccccc3)CC2)nc2c1c(=O)n(C)c(=O)n2C	.	?	.	.	.	.
Cc1c(C(=O)Nc2cccc([N+](=O)[O-])c2)cnn1-c1ccccc1	?	?	?	.	.	?
Cc1cc(/C=C(\C#N)C(=O)NCc2ccccc2)c(C)[nH]1	.	?	/	/	/	?
CCc1sc(C(=O)NCc2ccccc2)cc1C	.	13µM	.	.	.	20.6µM
c1cncc(CSc2nnc(-c3cccnc3)n2Cc2ccco2)c1	/	/	.	/	/	/
Cc1noc(Cn2c(=O)c3ccccc3n(CC(=O)Nc3ccccc3C(F)(F)F)c2=O)n1	/	.	/	/	/	.
Cc1ccc(-c2ccc(=O)n(Cc3cc(C)ccc3C)n2)cc1	?	21µM	.	?	?	?
CSCC[C@H](NC(=O)OC(C)(C)C)C(=O)N/N=C/c1cccc2cccnc12	.	21µM	?	.	?	26µM
Cc1ccc(NC(=O)Nc2cccc([N+](=O)[O-])c2)cc1F	-94.7	16.4µM	.	?	.	?
Cc1cccc(-c2noc(CNC(=O)Nc3ccc(F)cc3)n2)c1	.	.	.	.	.	.
CCOc1ccccc1N1CCN(C(=O)c2cccc(-c3ccc(O)cc3)c2)CC1	?	?	?	?	.	16µM
CNc1ccccc(C(=O)/C=C/c2ccccc2OC)c1=O	-104	15µM	?	?	?	18µM
Cc1ccc(C2N=C(Nc3nc4ccccc4o3)NC3=C2C(=O)CC(C)(C)C3)cc1 (configuration not stated)	/	4.5µM	/	/	/	7.1µM
COCCNC(=O)CCC1CCN(Cc2cccc(Oc3ccccc3)c2)CC1	.	.	.	.	?	.
Cc1ccc(C)c(NC(=S)NCc2cccs2)c1	.	29.1µM	.	.	.	?
